This is a sample that favours compounds with a hit; in the whole collection about 12% have one here.
JMJD2A Tudor inh – blocks the human JMJD2A Tudor domain | O75164 | 390,000 compounds, 4.4% hits | AlphaScreen JMJD2A-Tudor / H3K4me3 peptide binding | AID 504339 | Potency, µM (series often up to 114 µM), for inactives: at the top dose activity change, negative = inhibition, actives largely listed as inhibitors; also: % is scaled to controls: 0 for no effect and ±100 for the full control effect; nearly all actives have a fitted effect of over 50% in size
HP1b chromo inh – HP1-beta chromodomain-methylated histone interaction inhibition | AID 540317 | 390,000 compounds, 0.56% hits | P83916 | AlphaScreen HP1-beta / biotin-H3K9me3 peptide binding | Potency, µM (top dose mostly 114 µM), for inactives: top-dose activity change, negative = inhibition, most hits filed as inhibitors; also: nearly all actives have a fitted effect of over 70% in size
Target sequence (P83916 whole entry, looked up): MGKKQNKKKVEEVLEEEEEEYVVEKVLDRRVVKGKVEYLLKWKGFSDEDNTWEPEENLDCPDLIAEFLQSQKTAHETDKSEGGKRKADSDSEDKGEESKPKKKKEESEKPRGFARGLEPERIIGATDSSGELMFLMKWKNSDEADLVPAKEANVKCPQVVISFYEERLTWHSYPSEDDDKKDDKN
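HP1-beta protein (50 nM final) preincubated 30 min at room temperature with biotinylated H3(1-18)K9me3 peptide (50 nM) in PBS pH 7.4, 0.01% Tween-20, then compound added for 30 min. AlphaScreen streptavidin donor/nickel chelate acceptor beads (10 ug/mL final), 30 min dark, luminescence read.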
Sfp inh – Sfp phosphopantetheinyl transferase inhibition; 310,000 compounds, 3.5% hits; Potency, µM, for the others: largest response in the series, negative = inhibition, usual class: inhibitors; Biochemical Sfp PPTase activity, qHTS;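 also: the enzyme is Sfp with the accession as filed and its product quenches rhodamine fluorescence; 0% = enzyme reaction without inhibitor and -100% = no enzyme wells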
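Reaction rates are the 30-min fluorescence difference (ex 525, em 598 nm) in wells containing 15 nM Sfp, 5 uM rhodamine-CoA and 12.5 uM BHQ-2-YbbR at pH 7.6 with 10 mM MgCl2.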
BAZ2B block – inhibitors of human BAZ2B bromodomain; AlphaScreen BAZ2B-H3K14Ac peptide displacement; Q9UIF8; Potency, µM (highest dose often 114 µM), inactives show at the highest dose activity change, negative = inhibition, most hits filed as inhibitors; 360,000 compounds, 4.4% hits; also: % is scaled to controls: 0 for no effect and ±100 for the full control effect; nearly all actives have a fitted effect of over 60% in size
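Complex of BAZ2B and biotin-H3K14Ac (50 nM apiece) forms over 30 min at RT, then faces library compounds up to 110 uM for another 30 min; AlphaScreen beads added, 20 min dark incubation, luminescence read.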
G9a block – blocks human histone lysine methyltransferase G9a. G9a H3K9 monomethylation, AlphaScreen, 2 h. Potency, µM (highest dose often 102 µM), for the others: top-dose activity, negative = inhibition, usual class: inhibitors. 350,000 compounds, 8.8% hits. AID 504332; also: % is scaled to controls: 0 for no effect and ±100 for the full control effect; nearly all actives have a fitted effect of over 75% in size
Target sequence (Q96KQ7 913-1193 limits assumed): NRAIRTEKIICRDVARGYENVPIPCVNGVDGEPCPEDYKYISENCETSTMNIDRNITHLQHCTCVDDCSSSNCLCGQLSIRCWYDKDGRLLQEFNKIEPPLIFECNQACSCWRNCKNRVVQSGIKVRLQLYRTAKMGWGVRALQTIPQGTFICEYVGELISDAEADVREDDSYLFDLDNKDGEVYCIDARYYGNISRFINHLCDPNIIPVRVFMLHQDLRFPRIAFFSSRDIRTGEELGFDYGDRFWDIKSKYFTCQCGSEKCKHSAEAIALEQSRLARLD
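G9a (20 nM) preincubated 15 min RT with compounds, then 500 nM biotinylated H3K9 peptide and 20 uM SAM added; 2 h RT reaction. Monomethyl-H3K9 product detected by AlphaScreen with anti-H3K9me1 antibody, streptavidin donor and anti-rabbit IgG acceptor beads.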
Active calls of the source: *; u = inconclusive; x = not tested or not shown; ! = not confirmed by another sample; [ ] = another dose, or the depositor's remark. Calls follow the shape of the dose curve; as a rule, active = well fitted curve in the direction sought with a large enough effect; inconclusive = small, poorly fitted or top-dose-only effect, or another doubt; inactive = no such curve, though single readings can be large; an effect the other way counts as inactive or inconclusive. Potency is read from the fitted curve at half-maximal effect.

SMILES | JMJD2A Tudor inh | HP1b chromo inh | Sfp inh | BAZ2B block | G9a block
CCOC(=O)C(=O)NNc1ccccc1C | -8.0% | 30.1% | -0.1% | -2.1% | -2.8%
O=C(Nc1ccc(Br)cc1)C1C2C=CC3(O2)C1C(=O)N(CCN1CCCCC1)C3C(=O)NC1CCCCC1 (centres undefined) | -17.9% | 1.5% | 13.7% | -16.4% | 50.1µM*
Cc1ccc(-c2onc(C)c2C)cc1S(=O)(=O)N1CC(C)Oc2ccccc21 (centres undefined) | -4.7% | 59.9% | -3.9% | -13.7% | 20.8%
COc1ccc(-n2c(CNC(=O)c3cc(OC)c(OC)c(OC)c3)n[nH]c2=S)cc1 | 7.08µM* | 32.0% | -12.7% | u | 8.91µM*
CC(c1ccco1)N(C(=O)c1ccccc1NS(=O)(=O)c1ccc(Cl)cc1)c1ccccn1 (centres undefined) | -33.6% | -2.4% | 23.6% | -34.0% | u
CCOc1ccc(NC(=O)CC2C(=O)N(CC)C(=S)N2CCN2CCOCC2)cc1 (centres undefined) | 50.1µM* | -4.1% | 10.5% | -9.3% | 24.9%
O=c1[nH]c(CN2CCN(Cc3ccc4c(c3)OCO4)CC2)nc2sc3c(c12)CCC3 | x | x | -1.1% | -3.8% | u
CC(=O)Cc1nsc(Nc2ccccc2)n1 | 1.4% | 18.6% | 0.4% | 7.7% | 79.4µM*
O=C(Nc1nccs1)c1ccc(-c2ccc([N+](=O)[O-])cc2)o1 | -33.0% | 46.2% | 25.1µM* | u | x
Cc1ccc(-c2c(C(=O)N/N=C/C3CC=CCC3)nnn2-c2nonc2N)cc1 (centres undefined) | 0.8% | 28.3% | 5.1% | u | x
O=C(O)C(Cc1c[nH]c2ccccc12)NS(=O)(=O)c1ccccc1 (centres undefined) | -6.6% | 35.2% | 8.8% | 0.1% | u
CCCCCCN1C=C/C(=C\C=C(C#N)C#N)c2ccccc21 | 2.82µM* | u | 4.9% | 3.16µM* | 7.08µM*
COC(=O)C1=NN(C(=O)c2ccc(Cl)cc2)C(O)(c2ccccc2)C1 (centres undefined) | -35.1% | 1.4% | 3.2% | 5.9% | -43.6%[59 µM]
OC1CCCN(CC(O)COC(c2ccc(F)cc2)c2ccc(F)cc2)C1 (centres undefined) | 10µM* | -12.1% | u | 50.1µM* | 44.7µM*
O=c1cc(CCc2ccccc2)oc2cccc(O)c12 | 68.0% | 131.3% | x | x | x
CCN(CC)C(=O)C1CCCc2c1[nH]c1ccc(Cl)cc21 (centres undefined) | -31.7% | 35.3% | 3.2% | 1.3% | u
CSc1nnc(SCC(=O)NC(=O)c2ccccc2)s1 | -2.8% | 26.5% | x | 2.2% | 44.7µM*
c1ccc(-c2csc(NC3CCCCC3)n2)cc1 | -23.3% | -11.7% | -7.7% | -30.3% | 50.1µM*
CCOc1cc(/C=N/Nc2nc(=O)[nH]nc2C)ccc1O | u | 20.9% | 70.8µM* | -16.9% | 16.0%
Cc1c2ccccc2cc[n+]1CCCS(=O)(=O)[O-] | -0.7% | 37.7% | 20.3% | -26.0% | -26.7%
OC(CNCc1ccc(Cl)cc1)COc1ccccc1 (centres undefined) | 20µM* | u | -24.7% | 56.2µM* | -46.1%
CCn1ccc2c(OCC(=O)NCc3ccc(F)cc3)cccc2c1=O | 1.6% | 41.2% | x | -23.1% | 1.1%[59 µM]
O=C(NCc1ccc(F)cc1)c1ccc(N2CCc3ccccc32)c([N+](=O)[O-])c1 | 17.8µM* | 50.1µM* | 1.7% | 7.08µM* | 25.1µM*
COc1cccc2sc(Nc3nc(-c4ccccn4)cs3)nc12 | x | x | -19.8% | 50.1µM* | -10.1%
CC1CN(C(=S)NC(=O)c2ccco2)CC(C)O1 (centres undefined) | u | 21.9% | u | 5.2% | u
SMILES | JMJD2A Tudor inh | HP1b chromo inh | Sfp inh | BAZ2B block | G9a block
COc1ccccc1OCCNc1cc(N2CCCCC2)ccc1[N+](=O)[O-] | u | u | -5.0% | u | u
Cn1c(=O)[nH]c(=O)c2c1nc(SCCC(=O)O)n2Cc1cccc(Br)c1 | -20.5% | 66.1% | -5.1% | -13.0% | 35.5µM*
Cc1ccc2nc(NC(=O)CCCC(=O)O)sc2c1 | -21.8% | 25.1% | 19.7% | -30.4% | -21.8%
Cc1cccc(C#Cc2ccccc2)n1 | u | 54.6% | 50.1µM*! | -8.2% | 20µM*!
CCN(CC)S(=O)(=O)c1ccc(C)c(NC(=O)CN2C(=O)NC3(CCCC3)C2=O)c1 | -25.4% | -18.7% | 2.7% | -31.5% | u
CCOC(=O)CNC(c1ccccc1)c1cc(Br)ccc1NC(=O)CCN1CCOCC1 (centres undefined) | -27.8% | 1.5% | 15.8µM* | -0.1% | u
Cc1cccc(NC(=S)N/N=C2\CC(C)(C)Oc3ccc(O)cc32)c1 | u | -2.1% | 12.9% | -12.4% | 19.3%[59 µM]
CSCCC(NC(=O)c1ccccc1)C(=O)NCC(C)(C)N1CCOCC1 (centres undefined) | -18.7% | 49.5% | x | -3.0% | 25.6%[12.7 µM]
Cc1cccc(Cn2c(C)c(C)c3cc(C(=O)NCCN4CCOCC4)ccc32)c1 | 50.1µM* | -5.4% | -2.1% | 56.2µM* | 39.8µM*
COCc1nnc(NC(=O)C2CCN(C(=O)c3ccccc3)CC2)s1 | -13.5% | 14.7% | x | x | x
C/C(=N\Nc1cccc(C(=O)O)c1)c1ccc(Cl)s1 | u | -2.9% | -6.8% | u | 22.4µM*
O=C(NCc1ccco1)Nc1cccc(-c2ccccc2)c1 | -24.1% | 7.4% | x | x | x
CCC(C)Nc1nc(-c2cccc(OC)c2O)nc2ccccc12 (centres undefined) | u | -11.2% | 12.1% | u | 9.1%[59 µM]
O=C(COc1ccc(-c2nnco2)cc1)NC1CCS(=O)(=O)C1 (centres undefined) | 0.0% | 25.9% | x | x | x
O=C(NC(=S)Nc1ccc(NC(=O)c2ccco2)cc1)c1ccccc1 | 35.5µM* | -9.5% | -20.6% | -0.4% | u
O=C1CC(=O)N(Cc2ccco2)C(=S)N1 | 56.2µM* | -11.8% | 22.4µM* | 20µM* | 8.91µM*
O=C(COc1cccc(NC(=O)c2cccs2)c1)c1ccc(F)cc1 | -4.1% | 38.2% | 17.3% | 9.6% | -12.3%[59 µM]
Cc1ccc(NC(=O)CCC(=O)NNS(=O)(=O)c2ccccc2)c(C)c1 | -21.9%[11.4 µM] | -6.4% | 11.6% | -4.2%[57.1 µM] | 50.1µM*
Cc1csc(=Nc2ccccc2)n1C | -13.2% | 28.7% | -8.3% | 50.1µM* | u
COc1ccccc1OCCCCn1c(C2CC(=O)N(c3ccccc3Cl)C2)nc2ccccc21 (centres undefined) | -35.6% | -4.3% | x | u | 0.5%[59 µM]
COc1ccc(N2CCN(C(=O)c3ccc(CS(=O)(=O)c4ccc(OC)cc4)o3)CC2)cc1 | -25.5% | -0.1% | 3.3% | u | 39.8µM*
COc1cccc(/C=N/N2CCN(c3ccncc3S(=O)(=O)N3CCCCC3)CC2)c1 | u | u | -15.2% | 39.8µM* | 50.1µM*

Screening results (PubChem)
